High-throughput results from PubChem.
Hits are enriched below; roughly 3.4% of the tested compounds scored in any of these assays.
hcDAF-12 act: activators of H. contortus DAF-12 nuclear receptor. hit rate 1.4% among 370,000. HEK293 hcDAF-12 lit1-tk-luc reporter, luminescence; 0% DMSO, 100% Δ7-dafachronic acid. activation, % at 6.8 µM;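 active = activation above the mean of all tested compounds plus 3 SD, cut at about 5.5% in these data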
hgDAF12 agonist: agonists of H. glycines DAF-12 nuclear receptor; HEK293 GAL4-hgDAF12 UAS-luciferase reporter, agonist luminescence; normalized to butyrate control; activation, % at 6.8 µM; hit rate 1.8% among 370,000; AID 687014;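 active = activation above a cutoff set at the mean of all screened compounds plus 3 SD, cut at about 10% in these data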
APP 5'UTR act: APP 5'UTR luciferase reporter activation. SH-SY5Y APP 5'UTR luciferase reporter, luminescence; zero percent = DMSO vehicle wells. activation, % at 2 µM. hit rate 1% among 190,000;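 active = activation above a set limit, based on mean plus 3 SD of controls, cut at about 140% in these data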
ssDAF-12 act: activators of S. stercoralis DAF-12 nuclear receptor | activation, % at 6.8 µM | HEK293 ssDAF-12/GRIP1 lit1-tk-luc reporter, luminescence; % of 3 µM dafachronic acid response | hit rate 1% among 370,000;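 active = activation above the mean over all tested compounds plus 3 SD, cut at about 0.9% in these data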
NF-kB neuron act: NF-kB expression increase, human neuronal cells; NF-kB reporter expression; hits give high values; fold change at 12.5 µM; hit rate 1.6% among 190,000; in the data active = fold change above about 3.3
hgDAF12 conf: confirmation of H. glycines DAF-12 agonists; shares compounds with hgDAF12 agonist; HEK293 GAL4-hgDAF12 luciferase reporter, agonist mode; percent of butyrate response; activation, % at 6.8 µM; hit rate 80% among 3,300;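 active = mean activation over triplicate wells above the hit cutoff derived from the earlier primary screen, cut at about 11% in these data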
LXRb DAF12 ctr: LXR-beta agonism as DAF-12 counter-screen; HEK293 Gal4-LXR luciferase reporter, 24 h; 3,300 tested, under 10 active; shares compounds with hgDAF12 agonist; activation, % at 6.8 µM;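 active = mean activation of the triplicate above a set limit carried over from the primary screen, none filed active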
Target sequence (P55055 whole entry, looked up, the tested form may be a part): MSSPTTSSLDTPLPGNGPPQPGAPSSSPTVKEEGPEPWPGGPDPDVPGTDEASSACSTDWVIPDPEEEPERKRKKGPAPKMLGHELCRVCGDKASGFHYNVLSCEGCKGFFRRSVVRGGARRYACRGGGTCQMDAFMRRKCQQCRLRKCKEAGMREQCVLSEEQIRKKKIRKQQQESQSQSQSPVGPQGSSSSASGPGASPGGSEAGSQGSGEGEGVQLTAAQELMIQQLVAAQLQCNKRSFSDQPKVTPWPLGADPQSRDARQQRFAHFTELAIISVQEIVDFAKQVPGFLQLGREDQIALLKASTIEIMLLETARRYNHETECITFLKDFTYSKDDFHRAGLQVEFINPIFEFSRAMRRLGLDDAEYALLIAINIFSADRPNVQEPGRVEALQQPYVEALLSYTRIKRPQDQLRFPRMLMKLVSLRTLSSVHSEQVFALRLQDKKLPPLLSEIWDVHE
A number is an active result; i = inactive; nt = no result shown.

SMILES	hcDAF-12 act	hgDAF12 agonist	APP 5'UTR act	ssDAF-12 act	NF-kB neuron act	hgDAF12 conf	LXRb DAF12 ctr
Cc1ccc(-c2nc(C#N)c(NCc3ccco3)o2)cc1	i	14	i	i	3.6	16	i
O=C(Cc1ccccc1F)N1CCC(n2nnc3ncccc32)CC1	i	i	nt	i	nt	nt	nt
CCC(=O)Nc1cccc(-c2ccc(N3CCC(C)CC3)nn2)c1	5.8	18	nt	1.0	nt	13	i
O=c1[nH]c2ccccc2nc1/C=C/c1ccc(F)cc1	i	16	i	i	i	11	i
Cc1ccc(NC(=O)C(=O)N2CCCC2)cc1Cl	i	15	i	i	i	13	i
CSCc1ccc(C(=O)Nc2cccc(C)c2C)cc1	i	14	i	1.7	i	11	i
Cc1cccc(C)c1NC(=O)C1(C)CCC(=O)N1CCCn1ccnc1 (configuration not stated)	i	i	nt	i	nt	nt	nt
Nc1nnc(-c2ccc(F)cc2)s1	i	i	i	i	i	nt	nt
Cc1ccc(N2CCN(/N=C\c3cccnc3)CC2)cc1	i	i	nt	i	nt	nt	nt
CC(C)[C@@H]1C(=O)N[C@H](Cc2cn(S(=O)(=O)c3ccccc3)c3ccccc23)C(=O)N1C	i	i	nt	i	nt	nt	nt
c1ccc(-n2ncc3c(NCCCN4CCOCC4)ncnc32)cc1	i	i	i	i	i	nt	nt
CCOC(=O)C1C(c2cccs2)NC(=O)NC1(O)C(F)(F)F (configuration not stated)	i	24	i	i	i	i	i
Cc1ccc(OC(=O)c2ccc3nc(C)sc3c2)cc1	i	14.9	i	i	i	16.6	i
COc1ccc(C2CC(c3ccc(C)o3)=NN2C(C)=O)cc1 (configuration not stated)	i	i	i	i	i	nt	nt
CC(=O)c1ccc(N=Nc2ccc(C)cc2)cc1	6.4	15.1	282.7	i	4.8	i	i
COC(=O)C1CN(CCc2ccccc2)CCS(=O)(=O)N1Cc1ccc(OC)cc1 (configuration not stated)	i	i	nt	i	nt	nt	nt
Cc1nc2ccc(S(=O)(=O)Nc3cc(-c4nc5cccnc5s4)ccc3C)cc2s1	i	17	i	i	i	i	i
OC[C@H]1CC[C@@H]2O[C@H](CCc3ccc(-c4ccc(F)cc4)cc3)[C@H](n3cc(C4CC4)nn3)C[C@@H]2O1	i	i	nt	i	nt	nt	nt
CC(C)C[C@@H]1COc2cc(Br)ccc2S(=O)(=O)N1Cc1cn(CC2CCCCC2)nn1	i	i	nt	i	nt	nt	nt
C=CCN(C(=O)[C@@H](C)[C@@H](O)c1ccc(C(C)=O)cc1)c1ccccc1	i	i	nt	i	nt	nt	nt
CCNC(=O)OCCN1C(=O)CCC12CCC(c1ccc(Cl)cc1)CC2 (configuration not stated)	i	i	nt	i	nt	nt	nt
Cc1oc(-c2cccc(Cl)c2)nc1CN(C)C1CCOC1 (configuration not stated)	i	i	i	i	i	nt	nt
O=[N+]([O-])c1cccc(COc2ccc(CN3CCCC3)cc2)c1	i	24	nt	i	nt	15	i
O=C(N/N=C/c1c(Cl)cccc1Cl)c1ccc(F)cc1	i	i	i	i	i	nt	nt
Cn1cccc1C(=O)N/N=C/c1c(Cl)cccc1Cl	5.9	13	nt	i	nt	12	i
SMILES	hcDAF-12 act	hgDAF12 agonist	APP 5'UTR act	ssDAF-12 act	NF-kB neuron act	hgDAF12 conf	LXRb DAF12 ctr
Cc1ccsc1/C=N/NC(=O)CO	i	i	i	i	i	nt	nt
CN(C)c1ccc(/C=N/OC(=O)Nc2ccccc2)cc1	5.8	14	nt	i	nt	18	i
CCC(=O)c1ccc(OCc2ccc(C(=O)OC)cc2)cc1	i	15.7	i	i	i	15.5	i
Cc1cccc(C(=O)Nc2nc3ccc(S(C)(=O)=O)cc3s2)c1	i	i	nt	i	nt	nt	nt
O=S1(=O)c2ccc(N3CCCC3)cc2Oc2ccccc2CN1Cc1cn(Cc2ccc(Cl)cc2)nn1	i	i	nt	i	nt	nt	nt
COc1cc(NC(=O)C/C(C)=N/NC(=O)Cc2ccc(Cl)cc2)c(OC)cc1Cl	i	i	i	i	i	nt	nt
O=C(N/N=C/c1ccccc1[N+](=O)[O-])c1ccc2c(c1)OCCO2	6.2	24	nt	i	nt	15	i
O=c1cc(-c2ccco2)oc2ccccc12	i	i	nt	i	nt	nt	nt
COc1ccc(NC(=O)c2cc3ccccc3oc2=O)cc1	5.8	23	nt	1.1	nt	i	i
O=C(Nc1ccc(O)cc1)c1cc2ccccc2c(=O)s1	i	13.7	i	i	i	i	i
COCCCn1cnc2oc3nc4ccccc4nc3c2c1=O	i	15	166	i	i	19	i
